Assay results published in the supplement of paper PMC8728848.
The entries come from a sample that favours the strongest signals as a whole.

Assays:
Experiment in all cases: glycan array binding signal (z-score within array); higher = stronger binding
Settings in all cases: glycan notation: IUPAC condensed, linker removed
[1] = biological target: Fuc(a1-2)Gal
How it was run: (§1)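 Glycan array data were curated from 3228 arrays in the Consortium for Functional Glycomics database and kept only where the protein sequence was available. Glycan names were converted to IUPAC-condensed notation, and columns mapping to the same glycan were averaged. The binding signal is a within-array Z-score, averaged across arrays of the same protein sequence at different concentrations or buffers and across linkers. Negative Z-scores can be read as non-binding.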

[2] = biological target: Fuc(a1-2)Gal(b1-3)GlcNAc(b1-3)Gal(b1-4)Glc
How it was run: as §1

[3] = biological target: Fuc(a1-2)Gal(b1-3)GlcNAc(b1-3)[Fuc(a1-2)Gal(b1-3)GlcNAc(b1-6)]GalNAc
How it was run: as §1

[4] = biological target: Fuc(a1-2)Gal(b1-4)GlcNAc
How it was run: as §1

[5] = biological target: Fuc(a1-2)Gal(b1-4)GlcNAc(b1-6)GalNAc
How it was run: as §1

[6] = biological target: Fuc(a1-2)Gal6S(b1-3)GlcNAc6S
How it was run: as §1

[7] = biological target: Fuc(a1-2)Gal6S(b1-4)Glc6S
How it was run: as §1

[8] = biological target: Fuc(a1-2)[Gal(a1-3)]Gal(b1-3)GlcNAc(b1-2)Man(a1-3)[Fuc(a1-2)[Gal(a1-3)]Gal(b1-3)GlcNAc(b1-2)Man(a1-6)]Man(b1-4)GlcNAc(b1-4)[Fuc(a1-6)]GlcNAc
How it was run: as §1

[9] = biological target: Fuc(a1-2)[Gal(a1-3)]Gal(b1-4)GlcNAc(b1-3)GalNAc
How it was run: as §1

[10] = biological target: Fuc(a1-2)[GalNAc(a1-3)]Gal(b1-4)Glc
How it was run: as §1

[11] = biological target: Fuc(a1-2)[GalNAc(a1-3)]Gal(b1-4)GlcNAc(b1-2)Man(a1-3)[Fuc(a1-2)[GalNAc(a1-3)]Gal(b1-4)GlcNAc(b1-2)Man(a1-6)]Man(b1-4)GlcNAc(b1-4)[Fuc(a1-6)]GlcNAc
How it was run: as §1

[12] = biological target: Fuc(a1-3)[Gal(b1-4)]GlcNAc6S
How it was run: as §1

[13] = biological target: Fuc(a1-3)[Gal3S(b1-4)]Glc
How it was run: as §1

[14] = biological target: Gal(a1-3)Gal(b1-4)GlcNAc(b1-2)Man(a1-3)[Gal(a1-3)Gal(b1-4)GlcNAc(b1-2)Man(a1-6)]Man(b1-4)GlcNAc(b1-4)GlcNAc
How it was run: as §1

[15] = biological target: Gal(b1-3)GalNAc(b1-3)Gal
How it was run: as §1

[16] = biological target: Gal(b1-3)GlcNAc(a1-6)Gal(b1-4)GlcNAc
How it was run: as §1

[17] = biological target: Gal(b1-3)GlcNAc(b1-2)Man
How it was run: as §1

[18] = biological target: Gal(b1-3)GlcNAc(b1-3)Gal(b1-4)Glc
How it was run: as §1

[19] = biological target: Gal(b1-3)GlcNAc(b1-3)Gal(b1-4)GlcNAc(b1-2)[Gal(b1-3)GlcNAc(b1-3)Gal(b1-4)GlcNAc(b1-6)]Man(a1-6)[Gal(b1-3)GlcNAc(b1-3)Gal(b1-4)GlcNAc(b1-2)Man(a1-3)]Man(b1-4)GlcNAc(b1-4)[Fuc(a1-6)]GlcNAc
How it was run: as §1

[20] = biological target: Gal(b1-3)GlcNAc(b1-3)Gal(b1-4)GlcNAc(b1-3)Gal(b1-4)GlcNAc(b1-2)[Gal(b1-3)GlcNAc(b1-3)Gal(b1-4)GlcNAc(b1-3)Gal(b1-4)GlcNAc(b1-6)]Man(a1-6)[Gal(b1-3)GlcNAc(b1-3)Gal(b1-4)GlcNAc(b1-3)Gal(b1-4)GlcNAc(b1-2)Man(a1-3)]Man(b1-4)GlcNAc(b1-4)[Fuc(a1-6)]GlcNAc
How it was run: as §1

[21] = biological target: Gal(b1-3)GlcNAc(b1-3)Gal(b1-4)[Fuc(a1-3)]GlcNAc
How it was run: as §1

[22] = biological target: Gal(b1-4)GlcNAc(b1-2)Man
How it was run: as §1

[23] = biological target: Gal(b1-4)GlcNAc(b1-3)Gal(b1-4)GlcNAc(b1-3)Gal(b1-4)GlcNAc(b1-2)Man(a1-3)[Gal(b1-4)GlcNAc(b1-3)Gal(b1-4)GlcNAc(b1-3)Gal(b1-4)GlcNAc(b1-2)Man(a1-6)]Man(b1-4)GlcNAc(b1-4)[Fuc(a1-6)]GlcNAc
How it was run: as §1

[24] = biological target: Gal(b1-4)GlcNAc(b1-3)Gal(b1-4)GlcNAc(b1-3)Gal(b1-4)GlcNAc(b1-3)Gal(b1-4)GlcNAc(b1-3)Gal(b1-4)GlcNAc(b1-2)[Gal(b1-4)GlcNAc(b1-3)Gal(b1-4)GlcNAc(b1-3)Gal(b1-4)GlcNAc(b1-3)Gal(b1-4)GlcNAc(b1-3)Gal(b1-4)GlcNAc(b1-6)]Man(a1-6)[Gal(b1-4)GlcNAc(b1-3)Gal(b1-4)GlcNAc(b1-3)Gal(b1-4)GlcNAc(b1-3)Gal(b1-4)GlcNAc(b1-3)Gal(b1-4)GlcNAc(b1-2)Man(a1-3)]Man(b1-4)GlcNAc(b1-4)[Fuc(a1-6)]GlcNAc
How it was run: as §1

[25] = biological target: Gal(b1-4)GlcNAc(b1-3)Gal(b1-4)GlcNAc(b1-6)[Gal(b1-3)]GalNAc
How it was run: as §1

[26] = biological target: Gal3S(b1-4)Glc6S
How it was run: as §1

[27] = biological target: Gal6S(b1-4)Glc
How it was run: as §1

[28] = biological target: GalNAc(b1-3)Gal(a1-6)Gal(b1-4)Glc
How it was run: as §1

[29] = biological target: GlcNAc(a1-6)Gal(b1-4)GlcNAc
How it was run: as §1

[30] = biological target: GlcNAc(b1-2)[GlcNAc(b1-4)]Man(a1-3)[GlcNAc(b1-4)][GlcNAc(b1-2)[GlcNAc(b1-6)]Man(a1-6)]Man(b1-4)GlcNAc(b1-4)[Fuc(a1-6)]GlcNAc
How it was run: as §1

[31] = biological target: GlcNAc(b1-3)Fuc
How it was run: as §1

[32] = biological target: GlcNAc(b1-3)Gal(b1-4)GlcNAc(b1-2)Man(a1-3)[GlcNAc(b1-3)Gal(b1-4)GlcNAc(b1-2)Man(a1-6)]Man(b1-4)GlcNAc(b1-4)GlcNAc
How it was run: as §1

[33] = biological target: GlcNAc(b1-3)Gal(b1-4)GlcNAc(b1-3)Gal(b1-4)GlcNAc(b1-3)Gal(b1-4)GlcNAc(b1-3)Gal(b1-4)GlcNAc(b1-2)Man(a1-3)[GlcNAc(b1-3)Gal(b1-4)GlcNAc(b1-3)Gal(b1-4)GlcNAc(b1-3)Gal(b1-4)GlcNAc(b1-3)Gal(b1-4)GlcNAc(b1-2)Man(a1-6)]Man(b1-4)GlcNAc(b1-4)GlcNAc
How it was run: as §1

[34] = biological target: GlcNAc(b1-4)GlcNAc(b1-4)GlcNAc
How it was run: as §1

[35] = biological target: GlcNAc(b1-4)GlcNAc(b1-4)GlcNAc(b1-4)GlcNAc(b1-4)GlcNAc
How it was run: as §1

[36] = biological target: GlcNAc(b1-4)GlcNAc(b1-4)GlcNAc(b1-4)GlcNAc(b1-4)GlcNAc(b1-4)GlcNAc
How it was run: as §1

[37] = biological target: Kdn(a2-3)Gal(b1-3)GalNAc
How it was run: as §1

[38] = biological target: Man(b1-4)GlcNAc
How it was run: as §1

[39] = biological target: Neu5Ac(a2-3)Gal(b1-3)GlcNAc6S
How it was run: as §1

[40] = biological target: Neu5Ac(a2-3)Gal(b1-3)[Neu5Ac(a2-6)]GlcNAc(b1-3)[Fuc(a1-3)[Gal(b1-4)]GlcNAc(b1-6)]Gal(b1-4)Glc
How it was run: as §1

[41] = biological target: Neu5Ac(a2-3)Gal(b1-4)GlcNAc(b1-2)Man(a1-3)[Neu5Ac(a2-6)Gal(b1-4)GlcNAc(b1-2)Man(a1-6)]Man(b1-4)GlcNAc(b1-4)GlcNAc
How it was run: as §1

[42] = biological target: Neu5Ac(a2-3)Gal(b1-4)GlcNAc(b1-3)Gal(b1-4)GlcNAc(b1-3)Gal(b1-4)GlcNAc
How it was run: as §1

[43] = biological target: Neu5Ac(a2-3)Gal(b1-4)GlcNAc(b1-3)Gal(b1-4)GlcNAc(b1-3)[Neu5Ac(a2-3)Gal(b1-4)GlcNAc(b1-3)Gal(b1-4)GlcNAc(b1-6)]GalNAc
How it was run: as §1

[44] = biological target: Neu5Ac(a2-3)Gal(b1-4)GlcNAc(b1-6)[Gal(b1-3)]GalNAc
How it was run: as §1

[45] = biological target: Neu5Ac(a2-3)Gal6S(b1-4)[Fuc(a1-3)]GlcNAc
How it was run: as §1

[46] = biological target: Neu5Ac(a2-6)Gal(b1-4)GlcNAc(b1-3)Gal(b1-4)GlcNAc(b1-6)[Gal(b1-3)]GalNAc
How it was run: as §1

[47] = biological target: Neu5Ac(a2-8)Neu5Gc(a2-3)Gal(b1-4)GlcNAc
How it was run: as §1

B1: Mg3lysM (Mycosphaerella graminicola) (protein)
chain: APQNPPTSCSAAPQPTGTGSPGTVCGSTTFTNYTVKAGDTLGAIAKQYNSGVCDIAKVNGIDNPDYIKPDQVLSIPANCVTPDNTSCVKPVPVITNTCVLGVGSTYTVKSGDSFSAIATSFNITLASLEARNPQIPNYDLIFPGQVINTPLCPNSVCDSIGTYVIESGDIFYNLAQSNNVTVGQLESLNVNVNVTDIHPGDIIILPHNCHNITASA
glycan array binding signal (z-score) [1]: -0.076
glycan array binding signal (z-score) [2]: -0.042
glycan array binding signal (z-score) [3]: 0.259
glycan array binding signal (z-score) [4]: -0.021
glycan array binding signal (z-score) [5]: -0.086
glycan array binding signal (z-score) [6]: -0.089
glycan array binding signal (z-score) [7]: -0.1
glycan array binding signal (z-score) [8]: -0.127
glycan array binding signal (z-score) [9]: -0.118
glycan array binding signal (z-score) [10]: -0.072
glycan array binding signal (z-score) [11]: 0.01
glycan array binding signal (z-score) [12]: 0.023
glycan array binding signal (z-score) [13]: -0.089
glycan array binding signal (z-score) [14]: -0.058
glycan array binding signal (z-score) [15]: 0.131
glycan array binding signal (z-score) [16]: -0.12
glycan array binding signal (z-score) [17]: -0.123
glycan array binding signal (z-score) [18]: -0.065
glycan array binding signal (z-score) [19]: 0.063
glycan array binding signal (z-score) [20]: 0.15
glycan array binding signal (z-score) [21]: -0.157
glycan array binding signal (z-score) [22]: -0.039
glycan array binding signal (z-score) [23]: -0.107
glycan array binding signal (z-score) [24]: 0.14
glycan array binding signal (z-score) [25]: -0.078
glycan array binding signal (z-score) [26]: -0.101
glycan array binding signal (z-score) [27]: -0.027
glycan array binding signal (z-score) [28]: -0.127
glycan array binding signal (z-score) [29]: -0.108
glycan array binding signal (z-score) [30]: -0.113
glycan array binding signal (z-score) [31]: 0.041
glycan array binding signal (z-score) [32]: -0.109
glycan array binding signal (z-score) [33]: -0.191
glycan array binding signal (z-score) [34]: 3.96
glycan array binding signal (z-score) [35]: 19.9
glycan array binding signal (z-score) [36]: 13.5
glycan array binding signal (z-score) [37]: 0.259
glycan array binding signal (z-score) [38]: 0.12
glycan array binding signal (z-score) [39]: -0.154
glycan array binding signal (z-score) [40]: 0.077
glycan array binding signal (z-score) [41]: -0.088
glycan array binding signal (z-score) [42]: -0.099
glycan array binding signal (z-score) [43]: 0.153
glycan array binding signal (z-score) [44]: -0.065
glycan array binding signal (z-score) [45]: -0.14
glycan array binding signal (z-score) [46]: 0.12
glycan array binding signal (z-score) [47]: 0.137
